According to PubChem BioAssay (NCI):
About 83,000 compounds went through this panel and 20% of them were active in at least one assay; those are over-represented in the sample as a whole.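 Testing used 96-well plates and a 48-hour single-concentration exposure. Example: -40 means 40% of the starting cells died.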 A number with no mark means an inactive call. Active and inactive are the calls of the source.

These compounds were tested on PC-3 prostate (assay: NCI-60 one-dose screen, 48 h (100 = growth as untreated, 0 = no growth, -100 = all killed)). Conditions: 10 µM unless noted.
Protocol: Growth inhibition of the PC-3 human tumor cell line is measured as a screen for anti-cancer activity. Cells are grown in 96 well plates and exposed to the test compound for 48 hours. Compounds are tested at a single concentration, which is 10^-5 M for most compounds. The reported endpoint is percent growth (GI% or GIPRCNT), where numbers from 0 - 100% represent growth inhibition, and numbers from -100% - 0 represent cell death. For example, a value of 40 represents 60% growth inhibition. A value of 0 means no net growth occurred over the course of the experiment. A value of -40 indicates 40% of cells at the beginning of the experiment died by the end of the experiment. A value of -100 means all cells are dead at the end of the experiment.
NCI-60 Human Tumor Cell Lines Screen was performed using the standard one-dose NCI protocol, which is described in more detail at https://dtp.cancer.gov/discovery_development/nci-60/default.htm.
Compounds with GIPRCNT values below 10 were considered active. Activity score was based on GIPRCNT using the following formula: […]
Score is 0 for GIPRCNT values of 100 or above, 50 for GIPRCNT values of 0, and 100 for GIPRCNT values of -100.

Question: Which growth does the source give for `[O-][n+]1c(Cl)cc(Cl)c2ccccc21` here?
Answer: 81.2%

Question: How did the growth turn out when `O=S(=O)(NCCNc1nccc(-c2c(-c3cccc(F)c3)nc3sccn23)n1)c1ccccc1` was run?
Answer: 33.1%

Question: With `N/C(=N\C(N)=N\c1nc2ccccc2s1)c1ccnc(Br)c1` as the compound, how does the growth read?
Answer: 35.3%

Question: For `O=[N+]([O-])c1ccc(NC(=S)N/N=C/c2cc3ccccc3n3nnnc23)cc1`, which growth is on record?
Answer: 34.5%

Question: For `COc1cc2c(c(OC)c1OC)-c1ccc(NNC(=S)N(Cc3cccc(C[N+](Cc4cccc(CNC56CC7CC(CC(C7)C5)C6)c4)(Cc4cccc(CNC56CC7CC(CC(C7)C5)C6)c4)Cc4cccc(CN(C(=S)NNc5ccc6c(cc5=O)[C@@H](NC(C)=O)CCc5cc(OC)c(OC)c(OC)c5-6)C56CC7CC(CC(C7)C5)C6)c4)c3)C34CC5CC(CC(C5)C3)C4)c(=O)cc1[C@@H](NC(C)=O)CC2` (stereo not given in full), which growth is on record?
Answer: 12.2%

Question: `N#Cc1c(-c2cccc([N+](=O)[O-])c2)nc(SCC(=O)c2ccc(Cl)cc2)[nH]c1=O` was tested. Which growth did it give?
Answer: 100%

Question: How did the growth turn out when `C=C(CBr)[C@@H]1CC[C@]2(COC(C)=O)CC[C@]3(C)[C@H](CC[C@@H]4[C@@]5(C)CCCNC(C)(C)[C@@H]5CC[C@]43C)[C@@H]12` was run?
Answer: 12.9%

Question: For `Cc1cc2nc3c4cccc(O)c4n(CCN(C)C)c3nc2cc1C`, which growth is on record?
Answer: 35.6%

Question: Which growth does the source give for `COc1ccc(C(=O)c2cc(C)c(OC)c(C)c2)c(OC)c1NC(C)=O` here?
Answer: 20.9%

Question: `COc1cc2cc(Oc3cccc(NC(=O)Nc4cc(C(F)(F)F)cc(C(F)(F)F)c4)c3)c(C)nc2cc1OC` was tested. Which growth did it give?
Answer: 6.82% (active)

Question: For `Cc1c2cc[nH]c(=O)c2c(C)c2c1[nH]c1cc(OCCN3CCN(C)CC3)ccc12`, which growth is on record?
Answer: 7.38% (active)

Question: With `Cc1cc2nc3c4cc([N+](=O)[O-])ccc4n(CCN(C)C)c3nc2cc1C` as the compound, how does the growth read?
Answer: -0.344% (active)

Question: Which growth does the source give for `C=C1C(=O)O[C@H]2[C@H]1CC/C(COC(=O)NCc1c[nH]c3ccc(F)cc13)=C\CC[C@@]1(C)O[C@@H]21` here?
Answer: 32%

Question: With `COC(=O)CNC(=O)[C@]12CCC(C)(C)C[C@H]1C1=CC[C@@H]3[C@@]4(C)Cc5c([nH]c6ccccc56)C(C)(C)[C@@H]4CC[C@@]3(C)[C@]1(C)CC2` as the compound, how does the growth read?
Answer: 74.4%

Question: `Cc1ccc(CNc2c3ccccc3nc3cc(NC(=O)CCN4CCCC4)ccc23)cc1` was tested. Which growth did it give?
Answer: -0.231% (active)

Question: Which growth does the source give for `COc1ccc2[nH]c(=O)c(CN3CCN(c4nccc(-c5ccc(Cl)cc5)n4)CC3)cc2c1` here?
Answer: 73.6%

Question: For `N/C(=N\C(N)=N\c1nc2ccccc2s1)c1cccc(Cl)c1`, which growth is on record?
Answer: 45%

Question: `Cc1cccc(-c2cn3ccnc3c(-c3ccc4ncn(Cc5ccccc5)c4c3)n2)c1` was tested. Which growth did it give?
Answer: 75.2%

Question: With `c1ccc(Cn2cnc3ccc(-c4nc(-c5ccc6c(c5)ncn6C5CCCCC5)cn5ccnc45)cc32)cc1` as the compound, how does the growth read?
Answer: -39.5% (active)

Question: With `COc1c(Cl)c2c(c(OC)c1OC)-c1ccc(SC)c(=O)cc1[C@@H](NC(=O)OCC(F)(F)F)CC2` as the compound, how does the growth read?
Answer: 24.7%

Question: For `C=C(C)[C@@H]1CC[C@]2(C(=O)N3CCN(C)CC3)CC[C@]3(C)[C@H](CC[C@@H]4[C@@]5(C)CC[C@H](O)C(C)(C)[C@@H]5CC[C@]43C)[C@@H]12`, which growth is on record?
Answer: -70.7% (active)

Question: Which growth does the source give for `N#CC(C#N)=Cc1cc2ccccc2nc1Oc1ccc(C(F)(F)F)cc1` here?
Answer: 51.5%

Question: `OCc1cnccc1NCCCOc1ccccc1` was tested. Which growth did it give?
Answer: 96%

Question: Which growth does the source give for `CN[C@@H](C)C(=O)N[C@H]1CCS[C@H]2CC(C)(C)[C@@H](C(=O)N[C@H]3c4ccccc4C[C@H]3OCC#CC#CCO[C@@H]3Cc4ccccc4[C@@H]3NC(=O)[C@H]3N4C(=O)[C@@H](NC(=O)[C@H](C)NC)CCS[C@H]4CC3(C)C)N2C1=O` here?
Answer: 102%

Question: With `O=C(Nc1ccccc1)Nc1ccc2cc3ccc(NC(=O)Nc4ccccc4)cc3nc2c1` as the compound, how does the growth read?
Answer: 51.5%

Question: How did the growth turn out when `Cc1cc(C(=O)/C=C/c2ccc[nH]2)ccc1-n1ccc(C(F)(F)F)n1` was run?
Answer: 6.59% (active)

Question: `CCCCCN1C=C/C(=C\C(=O)n2ccc3ccccc32)c2ccccc21` was tested. Which growth did it give?
Answer: 85.3%

Question: Which growth does the source give for `Cn1cc(-c2nc(-c3c[nH]c4c(Cl)nccc34)cs2)c2cc(Br)ccc21` here?
Answer: 81.2%

Question: With `O=[N+]([O-])CC(c1ccccc1F)c1c[nH]c2ccccc12` (stereo not given) as the compound, how does the growth read?
Answer: 87.5%

Question: `CC(C)c1ccc(Nc2ccc3c(OCCCN4CCN(C)CC4)cccc3n2)cc1` was tested. Which growth did it give?
Answer: 62.9%

Question: With `N#C/C(=C\c1ccc(C(F)(F)F)cc1)c1cc2ccccc2[nH]1` as the compound, how does the growth read?
Answer: 93.9%

Question: How did the growth turn out when `CC(=O)Oc1ccc(/C=N/NC(N)=S)nc1` was run?
Answer: 81%

Question: How did the growth turn out when `COc1cc2cc(CN3CCN(c4nccc(-c5ccc6ccccc6c5)n4)CC3)c(=O)[nH]c2cc1OC` was run?
Answer: 60.7%

Question: For `CNC(=O)c1cccc(Cn2nc(C)c(NC(=O)c3ccc(COc4ccc(C(F)(F)F)cc4C)cc3)c2C)n1`, which growth is on record?
Answer: 34.6%

Question: `Cc1ccc(NS(=O)(=O)c2ccc(-c3cnc(C4CC4)o3)cc2)cc1C(F)(F)F` was tested. Which growth did it give?
Answer: 68.1%

Question: For `CC(=O)c1ccc(NS(=O)(=O)c2cccc(C(=O)Nc3ccc(Br)cc3)c2)cc1`, which growth is on record?
Answer: 60.4% [25 µM]

Question: `CC(=O)Nc1cccc(-c2ccc3c(c2)NC(=O)/C3=C\c2ccc[nH]2)c1` was tested. Which growth did it give?
Answer: 63.8%

Question: `Cc1cc2nc3c4cc(C=O)ccc4n(CCN(C)C)c3nc2cc1C` was tested. Which growth did it give?
Answer: 15.5%

Question: For `COc1ccc(C(=O)NNc2nc(Cl)nc(N3CCN(C(c4ccccc4)c4ccccc4)CC3)n2)cc1`, which growth is on record?
Answer: -13.3% (active)

Question: For `Cc1ccc(-c2nc3ccccn3c2/C=C2/C(=O)Nc3cc(Cl)ccc32)cc1`, which growth is on record?
Answer: 70.1%
